Source: PubChem (National Center for Advancing Translational Sciences (NCATS))
In the library only some 5.3% were active in any assay of this set; here they are far more common.
JMJD2A Tudor = JMJD2A Tudor domain (human) inhibition | O75164 | AlphaScreen JMJD2A-Tudor / H3K4me3 peptide binding | Potency, µM (titrated, usually from 114 µM), actives largely listed as inhibitors | 390,000 tested, 4.4% active | AID 504339; note: nearly all actives have a fitted effect of over 50% in size
TDP1 inh = TDP1 (human) enzyme inhibition; Q9NUW8; recombinant TDP1, AlphaScreen DNA substrate cleavage; Potency, µM (highest dose often 130 µM), most hits filed as inhibitors; 350,000 tested, 0.28% active; AID 485290; note: nearly all actives have a fitted effect of over 40% in size
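Compounds were preincubated with Tdp1 (1 nM final) for 15 min at room temperature before substrate (15 nM final) started a 5 min reaction; beads (10 ug/ml final) were then added for 10 min before AlphaScreen detection.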
CtBP-E1A inh = inhibitors of CtBP/E1A interaction; AlphaScreen GST-E1A/His-CtBP binding, 1536-well; active compounds read low; activity change, % (no concentration beside the values); 340,000 tested, 0.49% active; in the data active = activity change below about -65%; inconclusive = mostly about -30% to -63%
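Protein mix (5X: 125 nM each GST-E1A, His-CtBP) was incubated with pinned compound 2 h at 37 deg C in dark, in 50 mM Tris pH 8.0 buffer with 300 mM NaCl. Glutathione donor and nickel acceptor beads followed; AlphaScreen signal read after 1 h.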
BAZ2B inh = BAZ2B (human) inhibition | Q9UIF8 | AlphaScreen BAZ2B-H3K14Ac peptide displacement | Potency, µM (series often up to 114 µM), usual class: inhibitors | 360,000 tested, 4.4% active; note: nearly all actives have a fitted effect of over 60% in size
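Inhibition is scored as reduced AlphaScreen emission. The BAZ2B/b-H3(5-23)K14Ac complex (50 nM each) in PBS pH 7.4, 0.01% Tween-20 meets compound (up to 110 uM) for 30 min at RT before bead addition.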
HP1b chromo inh = HP1-beta chromodomain-methylated histone interaction inhibition; P83916; AlphaScreen HP1-beta / biotin-H3K9me3 peptide binding; Potency, µM (highest dose often 114 µM), hits mostly inhibitors; 390,000 tested, 0.56% active; note: nearly all actives have a fitted effect of over 70% in size
Target sequence (P83916 whole entry, looked up): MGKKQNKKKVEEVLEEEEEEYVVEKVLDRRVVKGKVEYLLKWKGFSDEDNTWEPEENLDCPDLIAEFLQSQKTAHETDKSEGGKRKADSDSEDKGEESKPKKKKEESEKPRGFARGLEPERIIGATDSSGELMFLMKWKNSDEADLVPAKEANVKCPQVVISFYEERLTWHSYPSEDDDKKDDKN
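HP1-beta protein (50 nM final) preincubated 30 min at room temperature with biotinylated H3(1-18)K9me3 peptide (50 nM) in PBS pH 7.4, 0.01% Tween-20, then compound added for 30 min. AlphaScreen streptavidin donor/nickel chelate acceptor beads (10 ug/mL final), 30 min dark, luminescence read.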
Six1-Eya2 blk = inhibitors of human Six1/Eya2 interaction; activity change, % (concentration not given with the values); Q15475+O00167; AlphaScreen GST-Six1/His-Eya2 binding, biochemical; active compounds read low; 360,000 tested, 0.56% active; in the data active = activity change below about -65%; inconclusive = mostly about -30% to -63%
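AlphaScreen luminescence read after one hour at 37 °C in darkness. Pin-transferred compounds met GST-Six1 and His-Eya2 protein (5X stock 250 nM/500 nM) plus glutathione donor and Ni-chelate acceptor beads (5X, 50 ug/mL).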
A number is an active result; – = inactive; ? = inconclusive; · = no result given; [ ] = dose if it differs, or a comment. Unless noted, calls come from the whole dose curve; as a rule, active = well fitted inhibition curve with a large enough effect; inconclusive = small, poorly fitted or top-dose-only effect; inactive = no such curve, though single readings can be large or run the other way.

SMILES | JMJD2A Tudor | TDP1 inh | CtBP-E1A inh | BAZ2B inh | HP1b chromo inh | Six1-Eya2 blk
COC(=O)n1c(=O)oc2ccccc21 | – | – | – | – | – | –
CC1Cc2cc(S(=O)(=O)N(C)c3ccc(Br)cc3)ccc2N1C(=O)C1CC1 (stereo not drawn) | – | – | · | – | – | ·
COc1ccc(-c2nc3ccccc3nc2-c2ccc(OC)cc2)cc1 | – | · | – | – | – | –
COc1ccc(-c2csc(NC(=O)Cc3cccc4ccccc34)c2C(=O)O)cc1 | – | – | -67 | ? | – | -67
O=C(Nc1ccccc1[N+](=O)[O-])c1csnn1 | – | – | · | ? | – | ·
COc1ccccc1NC(=O)CN1CCCCCC1 | – | – | – | – | – | –
CCCCN(CCCC)S(=O)(=O)c1ccc(N2CCCC2=O)c([N+](=O)[O-])c1 | 32µM | · | – | · | – | –
O=C(Nc1nc2n(n1)C(c1ccccc1)C=C(c1ccccc1)N2)c1ccco1 (stereo not drawn) | – | – | – | 25µM | – | –
COC(=O)C1=C(C)N(C)C(=O)/C1=C\c1ccco1 | – | – | – | ? | – | –
COc1ccc(CCNC(=O)c2ccc(CNc3nc(=S)[nH]c4ccccc34)cc2)cc1OC | – | – | – | – | – | –
COc1ccc(/C=C/C(=O)Nc2ccc3nc4c(c(Nc5ccc(OC)c(OC)c5)c3c2)CCCC4)cc1 | 22.4µM | – | · | 8.91µM | ? | ·
CCOc1ccc(-c2cn(-c3ccccc3OC)c(=S)[nH]2)cc1 | – | · | – | – | – | –
Cn1c(=S)c2[nH]c(SCC3CCCO3)nc2n(C)c1=O (stereo not drawn) | 4.47µM | · | – | · | ? | –
Cc1c(O)c(=O)c2ccccc2n1C | 22µM | –[21 µM] | – | – | – | –
CCOC(=O)c1cc(-c2ccccc2)n(CCC(=O)Nc2ccc(OC)c(Cl)c2)c1C | – | – | · | – | – | ·
CCC(C)(C)NC(=O)c1cccc(NC(=O)C(C)C)c1 | 39.8µM | · | – | – | – | –
COc1cc(OC)c(NC(=O)N2CCc3cc(S(=O)(=O)N4CCC(C)CC4)ccc32)cc1Cl | – | – | · | – | – | ·
Cc1nc(S/C(=C/c2ccc(OCc3ccc(C(=O)O)cc3)cc2)C(=O)O)n[nH]1 | 2.8µM | 13µM | – | ? | – | –
Cn1cccc1/C=N/n1c(-c2ccco2)n[nH]c1=S | 20µM | – | – | ? | – | –
CC1(C)CC(=O)C(N=Nc2ccc(C(F)(F)F)cc2[N+](=O)[O-])=C(O)C1 | 50µM | – | – | 20µM | ? | –
CCCNC(=S)N1CCN(Cc2ccc3c(c2)OCO3)CC1 | 28µM | – | – | ? | ? | –
CNC(=O)c1cc2cc(OC)ccc2oc1=O | – | – | – | – | – | –
Cc1ccc(-n2cc(CN(C)Cc3ncc[nH]3)c(-c3cccc(C)c3)n2)cc1 | 31.6µM | – | – | 50.1µM | – | ?
CCN(c1ccccc1)S(=O)(=O)c1ccc(N2CCN(c3ccc(O)cc3)CC2)nc1 | 22µM | – | – | · | 50µM | ?
CSc1nc(C)cc(OCC(=O)N/N=C/c2ccccc2O)n1 | – | – | -69 | – | – | -68
SMILES | JMJD2A Tudor | TDP1 inh | CtBP-E1A inh | BAZ2B inh | HP1b chromo inh | Six1-Eya2 blk
CC(C)(C)c1cc(-c2n[nH]c(=S)n2-c2ccccc2F)n[nH]1 | 10µM | · | – | – | – | –
Cn1nnnc1Sc1ncnc2scc(-c3ccc4c(=O)ccoc4c3)c12 | – | · | · | · | · | ·
COc1ccc(C(=O)CSc2nnc(CNc3nc(-c4ccccc4)cs3)n2C)cc1 | – | – | -70 | – | – | -71
O=C(/C=C/c1ccco1)c1ccc(NC(=O)C23CC4CC(CC(C4)C2)C3)cc1 | ? | – | – | 35µM | ? | –
CCOc1ccc(N2CC(NC(=O)c3ccc4c(c3)OCO4)CC2=O)cc1 (stereo not drawn) | – | – | · | – | – | ·
O=C(O)c1ccc(-c2sc(Nc3ccccc3)n[n+]2-c2ccccc2)cc1 | 44.7µM | · | – | ? | – | –
CCCn1c(-c2ccc(F)cc2)nc2c(NC3CC4CCC(C3)N4C)nc(C)nc21 (stereo not drawn) | · | – | · | · | · | ·
COc1ccc(NC(=O)CN2CCCCC2)cc1S(=O)(=O)N1CCCCC1 | 2.51µM | – | – | · | ? | –
NCCC[C@@H](CC(=O)N[C@@H]1CCCC[C@H]1C(=O)N[C@H](CC(=O)N[C@@H](CCC(=O)O)CC(=O)O)Cc1c[nH]c2ccccc12)NC(=O)C[C@H](CO)NC(=O)[C@@H]1CCCC[C@H]1N | · | – | · | · | · | ·
COc1ccccc1/C=C/C=N/N1CCN(Cc2ccc(Cl)cc2)CC1 | 45µM | – | ? | 32µM | 40µM | ?
CCOC(=O)/C=C/C(=O)Nc1ccc(-c2nnc3n2CCCCC3)cc1 | – | · | -66 | – | – | –
Cc1cc(N)c(-n2cc3c(c2-c2ccc(Br)cc2)c(=O)n(C)c(=O)n3C)cc1C | – | – | · | – | – | ·
CC(C)CC1NC(=O)c2cc(Cl)ccc2-n2c1nc1ccc(F)cc1c2=O (stereo not drawn) | · | – | · | · | · | ·
Cc1ccc(N2C(=O)C3C(C2=O)C(C(=O)c2ccc(Cl)cc2)N2CCCC32)cc1 (stereo not drawn) | –[11.4 µM] | – | – | ? | – | –
CCCc1cc(=O)oc2c(C)c3c(cc12)CN(CCc1ccc(Cl)cc1)CO3 | – | – | · | – | – | ·
CCNC(=O)CC1S/C(=N/N=C(\C)c2ccccc2)NC1=O (stereo not drawn) | ? | – | · | – | – | –
COc1ccccc1/C=N/N1CCN(c2ccc(Cl)cc2)CC1 | 39.8µM | · | · | 50.1µM | – | –
S=c1[nH]nc(-c2ccccn2)n1/N=C/c1ccco1 | 7.1µM | – | – | 8.9µM | – | -74
COc1ccc(NC(=O)c2cc3nc(-c4ccc(Cl)c(Cl)c4)cc(C(F)(F)F)n3n2)c(OC)c1 | – | –[12.3 µM] | · | – | – | ·
CCC(=O)NC(c1ccc(OC)c(OC)c1)c1cc(Cl)c2cccnc2c1O (stereo not drawn) | – | – | -85.1 | 39.8µM | – | -81.7
CC(OC(=O)C1=Cc2ccccc2OC1)C(=O)NCC1CCCO1 (stereo not drawn) | 22.4µM | · | – | · | ? | –
Cc1c2cnn(-c3ccccc3)c(=O)c2c(C)n1CC(=O)N1CCN(c2ccc(F)cc2)CC1 | – | – | · | – | – | ·
O=c1[nH][nH]c2c(N=Cc3ccccc3O)ccc(F)c12 | ? | – | -91 | 10µM | 11µM | ?
O=C(CSc1nncc2ccccc12)Nc1cccc(C(=O)O)c1 | –[11.4 µM] | · | – | ? | – | –
CCN1C(=O)/C(=C/C=C2/Sc3ccccc3N2CCO)SC1=S | – | – | – | – | – | –
SMILES | JMJD2A Tudor | TDP1 inh | CtBP-E1A inh | BAZ2B inh | HP1b chromo inh | Six1-Eya2 blk
O=C(c1cccs1)N1CCC(c2nc3c(nnn3Cc3cccc(Cl)c3)c(=O)[nH]2)CC1 | – | – | – | – | – | -67.5
O=C(NCc1ccco1)c1cnc2sccn2c1=O | – | – | – | – | – | –
CCOc1ccc2nc(NC(=O)c3ccccn3)sc2c1 | – | · | ? | – | – | ?
Cc1nc2ccc(NC3=NCCCCC3)cc2s1 | 3.5µM | – | – | ? | ? | –
CCOc1cc(OCC)cc(C(=O)NCc2ccco2)c1 | 89.1µM | · | – | ? | – | –
CC1(C)CC(NC(=O)c2ccccn2)CC(C)(C)N1O | ? | – | · | 50.1µM | – | –
COc1cccc(CN2CCN(C(=O)c3ccc(-c4ccccc4)cc3)CC2)c1 | 2.2µM | – | – | 50µM | 32µM | –
